Key:
Test in all cases: PBM binding z-score (relative to random genomic background probes); higher = stronger binding; sequences stand for … in GC…GCGATTGACAGCGTAGAATGAAGG
[1] = system: PPARg:RXRa DBDmut IVT, anti-RXR (DBD mutation: RXRa K156A/R161A, NR concentration 270 nM, RXRa partner concentration 90 nM)
Method in brief: (§1)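 Scanned fluorescence from custom Agilent 4×180K protein-binding microarrays was regression-normalized. Binding z-scores use random background probes as reference. Ligand-free nuclear receptor dimers were incubated on the arrays for 1 h and detected with antibodies against each partner (one per run).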

[2] = system: PPARg:RXRa IVT, anti-PPARg (NR concentration 270 nM, RXRa partner concentration 90 nM)
Method in brief: as §1

[3] = system: PPARg DBDmut:RXRa IVT, anti-PPARg (DBD mutation: PPARg1 K132A/R137A, NR concentration 270 nM, RXRa partner concentration 90 nM)
Method in brief: as §1

[4] = system: PPARg DBDmut IVT, anti-PPARg (DBD mutation: PPARg1 K132A/R137A, NR concentration 270 nM)
Method in brief: as §1

[5] = system: PPARg homodimer (NR concentration 180 nM)
Method in brief: as §1

[6] = system: PXR:RXRa (NR concentration 270 nM, RXRa partner concentration 90 nM)
Method in brief: as §1

[7] = system: PXR homodimer (NR concentration 270 nM)
Method in brief: as §1

[8] = system: RARa:RXR (NR concentration 270 nM, RXRa partner concentration 90 nM)
Method in brief: as §1

[9] = system: RARa homodimer (NR concentration 270 nM)
Method in brief: as §1

[10] = system: RARb:RXRa (NR concentration 270 nM, RXRa partner concentration 90 nM)
Method in brief: as §1

Row | Sequence | PBM binding z-score [1] | PBM binding z-score [2] | PBM binding z-score [3] | PBM binding z-score [4] | PBM binding z-score [5] | PBM binding z-score [6] | PBM binding z-score [7] | PBM binding z-score [8] | PBM binding z-score [9] | PBM binding z-score [10]
1 | CCTTACGGGTCACTCCAGGTAATAGCATCGGAGT | 2.28 | 3.72 | 0.64 | 0.618 | 2.25 | 3.63 | 0.169 | 3.88 | 0.163 | 3.72
2 | TTACCAAGGTGAGCTGAGGTCGTTTATCCAACTC | 0.956 | 1.9 | -0.2 | -0.389 | -0.278 | 4.87 | 0.621 | 1.58 | -1.08 | 1.53
3 | CGAACTAGGTCATCCAGGAAAGTGAATACATTGA | 8.18 | 8.5 | 3.43 | 1.05 | 1.98 | 1.58 | 0.128 | 2.49 | 0.697 | 3.96
4 | CCTAGCAGGCCAGGGTCACACAAGCATTTCGCTT | 0.592 | 1.47 | -0.955 | -1.08 | 1.19 | 3.43 | -0.631 | 4.06 | 0.145 | 2.9
5 | CCGAGTAGGTTATGGGGGATTCAGGCAACGGTGA | 4.03 | 3.95 | 3.42 | 4.43 | 2.01 | 1.17 | 1.05 | 1.26 | 1.69 | 1.33
6 | CAGCCTAAGTCAGGGCCAGTATAGGAGGAACGTT | -0.358 | -0.577 | -1.05 | -1.43 | -0.193 | -0.653 | -0.125 | -0.178 | -0.484 | -0.134
7 | TAGCCTAGTTCATGGGCCAGTATACCACGCGAAC | 0.459 | 0.731 | -0.299 | -0.226 | -0.229 | 0.408 | 0.205 | 0.216 | -0.319 | 1.37
8 | GCTATTAGCTGAAAGGGCAACCGAATGATTCTCG | 0.31 | 0.298 | -0.309 | -0.672 | 0.621 | 0.34 | -0.258 | 0.809 | -0.61 | 1.76
9 | AGAACGAGGGCACGCTGAGTTGATAGGAGAGTAG | 3.83 | 3.7 | 0.653 | 0.276 | 0.451 | 1.1 | 0.0753 | 0.906 | -0.652 | 2.37
10 | TCATATAAGTAAAGGTGAAAGTCGAACGATATGA | 2.2 | 1.58 | 1.17 | 1.46 | 0.731 | 0.97 | 0.241 | 1.59 | 0.59 | 1.99
11 | CCTTACGCGTCACTGACAGGTTATAGCATTTGGA | 0.598 | -0.176 | 0.212 | 0.276 | 0.943 | 0.459 | 0.407 | 0.676 | 1.36 | 0.243
12 | GCAGACAGGTGAAAAGCAGGTAACTCAGGGTGGC | 0.172 | 0.778 | -0.581 | -1.28 | -0.799 | -0.441 | -0.329 | 0.143 | -0.401 | 0.42
13 | GCTTACGGGTCAACGGTTATAGCATGAATAGAAT | 4.03 | 4.42 | 2.69 | 0.764 | 1.62 | 3.16 | 0.0463 | 4.02 | 0.362 | 4.08
14 | CCTTACGGGTCACGAGGTTCTAGCACGACGAGCG | 4.32 | 5.09 | 0.979 | -0.156 | 2.86 | 4.06 | -0.111 | 5.48 | 0.989 | 4.41
15 | CGAACGAGGGCATGAGTTGATAGAAAATGCCGAT | 2.74 | 1.89 | -0.343 | -0.182 | 0.547 | 0.565 | 0.619 | 0.664 | 0.132 | 1.87
16 | TCATATAGGTAAACAGCTGAAAGTCCGTAAGTTA | 3.93 | 2.25 | 1.07 | 0.733 | 0.646 | 0.928 | 0.555 | 1.19 | 0.977 | 0.471
17 | CTACCAAGGTGAACAAGATCGTTGATTACTATTC | 2.44 | 2.36 | 0.247 | 0.79 | 0.484 | 0.24 | -0.209 | 0.949 | 0.706 | 1.48
18 | AGTCAAAGTTCATCTAGGTAACGTGAGATATGCT | 1.17 | 3.86 | 1.73 | 0.803 | 2.99 | 5.36 | 7.67 | 3.82 | 1.48 | 4.96
19 | CCTCGGCGGACAGAAGGTCAGAGCTGTCCGCTTT | -0.348 | -0.163 | -2.18 | -2.03 | 0.787 | 1.26 | -0.667 | 1.57 | -0.497 | 2.52
20 | ACTATTAGTTGAGACGAGGGCAACCGGTAGGTTG | 0.0734 | 0.502 | 0.336 | -0.0704 | -0.0372 | 1.47 | 0.373 | 0.84 | 0.204 | 1.4
21 | TCTGCTAGGTCAACCATGGTCAGCTAATCTGCTA | 4.75 | 4.6 | -0.545 | -0.0168 | 1.65 | 2.47 | -0.872 | 2.3 | -0.434 | 4.21
22 | ACAGACAGGTGATGAAGGCAACTCAGGCTATCAT | -0.272 | -0.316 | 0.175 | -1.07 | -0.119 | -0.469 | -0.142 | 0.0224 | 0.0844 | 0.0179
23 | ATATGCAGGTTAGCTGGGGTCATTCAGACTAGGC | 2.79 | 2.76 | 0.943 | 1.03 | 1.18 | 6.31 | 2.68 | 5.26 | 0.349 | 3.15
24 | AGAACGAGGTCAATGAGTTGATAGCACGGGTGGC | 5.59 | 5.76 | 1.71 | 0.861 | 3.64 | 5.72 | 8.63 | 5.14 | 0.929 | 4.89

Source: the supplement of paper PMC6555819
